# Among all 360,000 compounds or so, about 320 (0.089%) were called active. The full list was thinned out, with actives kept by preference. Values without a mark were called inactive. Rule as the data show it: active = activation above about 19% (passing the limit was not always enough); inactive = the rest.
# Molecular target: Muscarinic acetylcholine receptor M1 (Homo sapiens) (UniProt P11229)
# Experiment: CHRM1 PAMs potentiating acetylcholine calcium signal – CHO-K1 cells, Fluo-8 calcium fluorescence, 1536-well, primary screen (AID 588819)
# Details: CHO-K1 hM1, Fluo-8 calcium fluorescence, ACh EC20; at 3 µM; hits give high values; 0% = ACh EC20, 100% = maximal ACh
# Muscarinic acetylcholine receptor M1 (Homo sapiens), sequence (P11229 whole entry, looked up): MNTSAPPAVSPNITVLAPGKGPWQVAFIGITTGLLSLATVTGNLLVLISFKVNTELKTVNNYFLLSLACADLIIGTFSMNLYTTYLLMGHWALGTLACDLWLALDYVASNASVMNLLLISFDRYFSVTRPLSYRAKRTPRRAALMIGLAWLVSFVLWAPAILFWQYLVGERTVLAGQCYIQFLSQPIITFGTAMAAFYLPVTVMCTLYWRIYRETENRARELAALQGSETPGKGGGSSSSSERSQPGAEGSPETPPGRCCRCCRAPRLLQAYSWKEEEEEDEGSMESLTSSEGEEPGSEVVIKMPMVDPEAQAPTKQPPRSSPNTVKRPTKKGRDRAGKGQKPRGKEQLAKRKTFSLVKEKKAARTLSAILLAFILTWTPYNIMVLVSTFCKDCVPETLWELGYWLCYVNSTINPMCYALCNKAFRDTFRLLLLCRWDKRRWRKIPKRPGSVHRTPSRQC
row,Structure (SMILES),activation
1,Cc1nc2ccc(NC(=O)c3cccc(S(=O)(=O)N4CCOCC4)c3)cc2s1,3.59%
2,Cc1ccc(C(O)P(=O)(OC(C)C)c2ccc(N(C)C)cc2)cc1 (stereo unspecified),9.51%
3,CCCSC(=S)NC1CCS(=O)(=O)C1 (stereo unspecified),0.86%
4,O=C(CCC(=O)N1CCN(S(=O)(=O)c2ccc(Cl)cc2)CC1)NCc1cccc(C(F)(F)F)c1,-4.55%
5,O=C(Nc1ccc(F)cc1F)N1CCCN(CCOc2ccccc2)CC1,5.19%
6,CS(=O)(=O)N(CC(=O)NC1CCCC1)Cc1ccc(F)cc1,0.34%
7,COCCn1c(SCC(=O)Nc2ccc3c(c2)CCC3)nc2ccccc2c1=O,5.21%
8,CN1/C(=C\C=C2\N=C(c3ccc(F)cc3)OC2=O)C(C)(C)c2ccccc21,-5.26%
9,CC(Oc1ccccc1F)C(=O)NN (stereo unspecified),1.45%
10,COCCCNC(=O)C1CC(=O)N(c2ccc(C)cc2)C1 (stereo unspecified),1.45%
11,CCOc1cc(C(=O)Nc2ccc(S(=O)(=O)Nc3cnc4ccccc4n3)cc2)cc(OCC)c1OCC,7.77%
12,Cc1c(Cl)cnc(NC(=O)COC(=O)C2CCCC2)c1Cl,4.9%
13,O=C(Nc1ccccc1C(=O)NCCCn1ccnc1)c1ccc(Cl)cc1Cl,7.21%
14,CCn1c(CN2C(=O)CSc3ccccc32)n[nH]c1=S,-0.34%
15,CN=C1SC(C(=O)O)CC(=O)N1C (stereo unspecified),7.37%
16,CC(=O)c1ccc(S(=O)(=O)Nc2ccc(-c3ccc4nncn4n3)cc2)cc1,7.59%
17,CCCc1cc(=O)n2[nH]c(C)c(-c3ccc(Cl)cc3)c2n1,12.2%
18,CCOC(=O)C(=O)C1C(=O)Nc2ccccc21 (stereo unspecified),1.1%
19,CCOC(=O)C1CCN(C(=O)c2oc3ccc(S(=O)(=O)N4CCCCCC4)cc3c2C)CC1,1.16%
20,CCOc1ccc(S(=O)(=O)N2CCN(C(=O)c3oc4ccccc4c3C)CC2)cc1,24.4% (active)
21,Cn1c(SCC(=O)N2CCCCC2)nc2c(c1=O)SCC2,-5.48%
22,O=C(Cc1ccc(NC(=O)C2CCCN(C(=O)C3CCCCC3)C2)cc1)Nc1cccc(C(=O)N2CCCCC2)c1 (stereo unspecified),3.87%
23,COc1ccccc1OCC(=O)OCn1c(SC)nnc(C)c1=O,2.31%
24,O=C(Cn1cnc2ccccc2c1=O)NCC1COc2ccccc2O1 (stereo unspecified),3.11%
25,CC(=O)N/C(=C/c1ccc(OC(F)F)cc1)C(=O)O,6.97%
26,Cc1ccc(CSCC(=O)N(C)CC(=O)Nc2cccc(F)c2)cc1,11.3%

row,Structure (SMILES),activation
1,Cc1cccc(C)c1NC(=O)C1(N(C(=O)c2ccccn2)c2ccc(O)cc2)CCCCC1,-1.06%
2,CCC(C)NCCOCCOc1ccc(Br)cc1C (stereo unspecified),-26.7%
3,O=C(N/N=C/C=C/c1ccco1)c1cccs1,8.09%
4,COC(=O)c1ccc2nc(-c3ccc(Cl)cc3)c(Cc3cccc(F)c3)n2c1,-0.44%
5,O=C(c1cncc(Br)c1)N1CCN(c2ccc([N+](=O)[O-])cc2)CC1,-20%
6,CN(C(=O)c1cccc(NC(=O)Cc2ccc(NC(=O)C3CCN(C(=O)C4CCCCC4)CC3)cc2)c1)C1CCC1,0.54%
7,O=C1Nc2ccc(Br)cc2/C1=N/N=C/C1=C(N2CCOCC2)C(=C\c2ccccc2)/CC1,19.2% (active)
8,O=C(CSc1ccccc1)Nc1nnc(/C=C/c2ccccc2)s1,32.8% (active)
9,CCCC(=O)Nc1nnc(-c2ccccc2)o1,28.9% (active)
10,Cc1ccc(NC(=O)CSc2nn3c(=O)c(C)nnc3s2)cc1Cl,10.6%
11,CCN(CC(=O)Nc1ccc(OC)cc1)C(=O)c1ccc(Cl)c(S(=O)(=O)N2CCCC2)c1,9.99%
12,O=C(N/C(=C\c1ccc(O)cc1)C(=O)N1CCCCC1)c1ccccc1,-7.21%
13,COc1ccccc1C(=O)NCC(=O)OCC(=O)Nc1nnc(-c2ccccc2)o1,7.11%
14,C/C(=N/NC(=O)c1ccn(C)n1)c1ccncc1,33.2% (active)
15,O=c1[nH]c(CN2CCN(S(=O)(=O)c3ccc4c(c3)OCCO4)CC2)nc2sc3c(c12)CCCC3,12.9%
16,Cc1cc(=O)oc(C)c1C(=O)Nc1cnc2ccccc2c1,1%
17,CN=C(Nc1cccc(S(=O)(=O)N2CCOCC2)c1)c1ccccc1,-5.57%
18,CN(c1ccccc1)S(=O)(=O)c1cccc(C(=O)NNC(=O)c2ccncc2)c1,1.76%
19,COc1ccc(S(=O)(=O)N2CCN(C(=S)NCC3CCCO3)CC2)cc1OC (stereo unspecified),2.58%
20,CCCCN(CC(=O)NC(C)(C)C)C(=O)C(=O)Nc1ccc2c(c1)OCCO2,7.88%
21,Cc1cccc2c1N(CCOc1ccccc1)C(=O)C2=O,8.27%
22,COc1ccc(Cl)cc1NC(=O)COc1ccc2c(c1)OCO2,7.62%
23,O=C(NNS(=O)(=O)c1c(F)cc(F)c(Cl)c1F)C12CC3CC(CC(C3)C1)C2,-10.7%
24,CCN(CC)CCn1c(=S)[nH]c2ncccc2c1=O,1.96%
25,ONC(=Nc1ccccc1)c1ccccc1Cl,2.82%

# Source: PubChem BioAssay AID588819 (The Scripps Research Institute Molecular Screening Center, 2011)
